Four compounds from ChEMBL document CHEMBL1961873, “Compounds: GSK PKIS; Assays: Nanosyn kinase panel” (2012) can be followed below.

Test [1] addresses T1, Mitogen-activated protein kinase 12 (Homo sapiens) (UniProt P53778).
T1 sequence (whole entry): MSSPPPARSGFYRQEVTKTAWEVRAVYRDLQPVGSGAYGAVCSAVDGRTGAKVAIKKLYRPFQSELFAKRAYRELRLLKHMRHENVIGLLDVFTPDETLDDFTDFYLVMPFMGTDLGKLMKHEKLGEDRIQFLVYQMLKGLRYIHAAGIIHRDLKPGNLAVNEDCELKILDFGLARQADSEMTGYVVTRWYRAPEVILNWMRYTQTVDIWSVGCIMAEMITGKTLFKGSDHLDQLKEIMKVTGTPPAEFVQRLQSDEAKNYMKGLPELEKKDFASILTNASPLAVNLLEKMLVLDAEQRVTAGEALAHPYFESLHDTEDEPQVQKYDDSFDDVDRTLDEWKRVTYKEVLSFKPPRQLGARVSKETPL
Conditions: at 1 µM.

In test [2] the target is SRSF protein kinase 1 (Homo sapiens) (UniProt Q96SB4). The settings on record: at 0.1 µM.
Sequence of SRSF protein kinase 1 (Homo sapiens) (Q96SB4 whole entry): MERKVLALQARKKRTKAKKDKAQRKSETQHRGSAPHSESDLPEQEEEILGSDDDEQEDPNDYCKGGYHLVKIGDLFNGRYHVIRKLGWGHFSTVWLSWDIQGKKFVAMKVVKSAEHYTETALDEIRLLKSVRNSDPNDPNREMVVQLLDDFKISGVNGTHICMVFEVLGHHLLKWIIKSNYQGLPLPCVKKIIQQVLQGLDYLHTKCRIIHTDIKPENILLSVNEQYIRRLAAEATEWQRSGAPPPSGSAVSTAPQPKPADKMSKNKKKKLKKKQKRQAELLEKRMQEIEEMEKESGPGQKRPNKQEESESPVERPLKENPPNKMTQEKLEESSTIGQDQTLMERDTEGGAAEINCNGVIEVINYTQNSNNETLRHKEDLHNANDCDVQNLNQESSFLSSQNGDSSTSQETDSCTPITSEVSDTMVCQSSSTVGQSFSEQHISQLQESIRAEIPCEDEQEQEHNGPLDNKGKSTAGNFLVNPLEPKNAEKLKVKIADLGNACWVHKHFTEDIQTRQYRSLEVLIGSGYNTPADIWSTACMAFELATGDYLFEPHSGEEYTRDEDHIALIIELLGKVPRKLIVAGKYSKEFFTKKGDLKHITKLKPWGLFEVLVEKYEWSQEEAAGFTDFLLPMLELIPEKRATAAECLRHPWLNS
The target is the same in test [3]. The settings on record: at 1 µM.
Test [4] concerns the target Phosphatidylinositol 4,5-bisphosphate 3-kinase catalytic subunit alpha isoform (Homo sapiens) (UniProt P42336). The settings on record: at 0.1 µM.
Test [5] shares this target. The settings on record: at 1 µM.
Test [6] deals with T2, Phosphatidylinositol 4,5-bisphosphate 3-kinase catalytic subunit delta isoform (Homo sapiens) (UniProt O00329).
T2 sequence (whole entry): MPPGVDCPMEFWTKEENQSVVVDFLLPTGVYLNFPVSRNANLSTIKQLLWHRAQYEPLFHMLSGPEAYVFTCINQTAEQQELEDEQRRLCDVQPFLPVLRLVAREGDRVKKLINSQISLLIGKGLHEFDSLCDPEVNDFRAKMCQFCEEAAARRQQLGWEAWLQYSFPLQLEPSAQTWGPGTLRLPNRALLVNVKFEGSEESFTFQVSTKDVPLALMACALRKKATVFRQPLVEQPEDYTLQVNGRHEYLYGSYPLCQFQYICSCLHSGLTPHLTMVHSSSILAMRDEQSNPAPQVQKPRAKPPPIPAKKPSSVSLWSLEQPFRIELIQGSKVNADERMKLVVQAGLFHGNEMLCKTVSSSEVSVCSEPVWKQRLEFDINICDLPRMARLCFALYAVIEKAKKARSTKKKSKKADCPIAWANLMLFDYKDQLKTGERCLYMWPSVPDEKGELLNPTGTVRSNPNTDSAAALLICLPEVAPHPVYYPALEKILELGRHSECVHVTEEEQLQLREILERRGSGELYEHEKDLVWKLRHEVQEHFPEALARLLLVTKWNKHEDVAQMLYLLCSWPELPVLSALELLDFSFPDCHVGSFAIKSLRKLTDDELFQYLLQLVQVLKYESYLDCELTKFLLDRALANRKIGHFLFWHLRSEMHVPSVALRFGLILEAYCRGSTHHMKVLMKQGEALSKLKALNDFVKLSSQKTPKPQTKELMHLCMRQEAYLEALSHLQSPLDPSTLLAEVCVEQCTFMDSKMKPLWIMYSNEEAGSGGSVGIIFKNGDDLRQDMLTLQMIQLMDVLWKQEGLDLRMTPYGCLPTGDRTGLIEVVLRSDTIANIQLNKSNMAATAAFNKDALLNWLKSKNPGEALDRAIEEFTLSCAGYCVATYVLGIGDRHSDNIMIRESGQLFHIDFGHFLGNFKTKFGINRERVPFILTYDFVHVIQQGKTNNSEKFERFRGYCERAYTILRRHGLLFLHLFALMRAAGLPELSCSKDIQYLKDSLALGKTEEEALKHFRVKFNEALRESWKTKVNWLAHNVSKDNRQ
Conditions: at 0.1 µM.

Test [7] deals with T2, Phosphatidylinositol 4,5-bisphosphate 3-kinase catalytic subunit delta isoform (Homo sapiens). Conditions: at 1 µM.
The target in test [8] is Phosphatidylinositol 4-kinase beta (Homo sapiens) (UniProt Q9UBF8). Conditions: at 0.1 µM.
Sequence of Phosphatidylinositol 4-kinase beta (Homo sapiens) (Q9UBF8 2-816 limits assumed): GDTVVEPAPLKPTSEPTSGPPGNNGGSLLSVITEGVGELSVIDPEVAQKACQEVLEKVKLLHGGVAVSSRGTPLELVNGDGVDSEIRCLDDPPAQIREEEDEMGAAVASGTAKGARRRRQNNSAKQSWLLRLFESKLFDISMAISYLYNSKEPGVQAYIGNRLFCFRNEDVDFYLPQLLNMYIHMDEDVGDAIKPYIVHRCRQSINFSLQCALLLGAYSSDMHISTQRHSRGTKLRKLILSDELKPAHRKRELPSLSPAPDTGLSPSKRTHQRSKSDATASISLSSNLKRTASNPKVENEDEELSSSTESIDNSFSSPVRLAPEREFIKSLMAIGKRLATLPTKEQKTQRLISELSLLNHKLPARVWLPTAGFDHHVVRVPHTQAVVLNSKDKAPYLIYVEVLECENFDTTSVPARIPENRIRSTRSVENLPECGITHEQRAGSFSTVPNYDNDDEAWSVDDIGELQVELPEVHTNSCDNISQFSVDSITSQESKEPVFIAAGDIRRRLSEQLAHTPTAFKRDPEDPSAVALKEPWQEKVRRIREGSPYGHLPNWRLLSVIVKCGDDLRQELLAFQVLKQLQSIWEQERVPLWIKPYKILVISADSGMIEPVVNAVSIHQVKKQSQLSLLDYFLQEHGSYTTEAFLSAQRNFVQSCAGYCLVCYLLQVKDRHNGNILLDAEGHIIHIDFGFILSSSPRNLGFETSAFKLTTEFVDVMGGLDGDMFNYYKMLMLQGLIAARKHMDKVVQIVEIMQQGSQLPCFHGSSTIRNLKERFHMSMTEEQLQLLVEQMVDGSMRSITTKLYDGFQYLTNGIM
Test [9] has the same target. The settings on record: at 1 µM.
Test [10] has as its target Sphingosine kinase 1 (Homo sapiens) (UniProt Q9NYA1). The settings on record: at 0.1 µM.
Test [11] shares this target. The settings on record: at 1 µM.
Test [12] has as its target T3, Sphingosine kinase 2 (Homo sapiens) (UniProt Q9NRA0).
T3 sequence (whole entry): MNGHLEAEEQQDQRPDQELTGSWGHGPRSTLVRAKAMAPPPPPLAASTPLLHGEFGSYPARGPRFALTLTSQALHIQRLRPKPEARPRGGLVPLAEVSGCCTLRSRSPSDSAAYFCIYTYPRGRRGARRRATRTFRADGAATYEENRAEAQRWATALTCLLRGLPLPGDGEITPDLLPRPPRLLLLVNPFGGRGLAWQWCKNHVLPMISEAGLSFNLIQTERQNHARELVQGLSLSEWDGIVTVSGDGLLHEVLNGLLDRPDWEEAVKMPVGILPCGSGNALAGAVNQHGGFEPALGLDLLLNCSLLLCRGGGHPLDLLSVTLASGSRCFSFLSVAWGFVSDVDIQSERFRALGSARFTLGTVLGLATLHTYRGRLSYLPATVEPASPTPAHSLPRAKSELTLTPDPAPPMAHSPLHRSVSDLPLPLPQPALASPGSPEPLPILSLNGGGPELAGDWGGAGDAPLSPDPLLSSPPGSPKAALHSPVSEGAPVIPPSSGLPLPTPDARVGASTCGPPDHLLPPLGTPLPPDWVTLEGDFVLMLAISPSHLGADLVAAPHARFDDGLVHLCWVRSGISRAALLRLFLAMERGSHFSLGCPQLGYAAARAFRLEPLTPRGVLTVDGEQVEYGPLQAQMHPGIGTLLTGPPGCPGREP
The settings on record: at 0.1 µM.

Test [13] has as its target T3, Sphingosine kinase 2 (Homo sapiens). The settings on record: at 1 µM.
Test [14] addresses Casein kinase II subunit alpha (Homo sapiens) (UniProt P68400). Conditions: at 0.1 µM.
Test [15] has the same target. The settings on record: at 1 µM.
Test [16] concerns the target T4, Inhibitor of nuclear factor kappa-B kinase subunit alpha (Homo sapiens) (UniProt O15111).
T4 sequence (whole entry): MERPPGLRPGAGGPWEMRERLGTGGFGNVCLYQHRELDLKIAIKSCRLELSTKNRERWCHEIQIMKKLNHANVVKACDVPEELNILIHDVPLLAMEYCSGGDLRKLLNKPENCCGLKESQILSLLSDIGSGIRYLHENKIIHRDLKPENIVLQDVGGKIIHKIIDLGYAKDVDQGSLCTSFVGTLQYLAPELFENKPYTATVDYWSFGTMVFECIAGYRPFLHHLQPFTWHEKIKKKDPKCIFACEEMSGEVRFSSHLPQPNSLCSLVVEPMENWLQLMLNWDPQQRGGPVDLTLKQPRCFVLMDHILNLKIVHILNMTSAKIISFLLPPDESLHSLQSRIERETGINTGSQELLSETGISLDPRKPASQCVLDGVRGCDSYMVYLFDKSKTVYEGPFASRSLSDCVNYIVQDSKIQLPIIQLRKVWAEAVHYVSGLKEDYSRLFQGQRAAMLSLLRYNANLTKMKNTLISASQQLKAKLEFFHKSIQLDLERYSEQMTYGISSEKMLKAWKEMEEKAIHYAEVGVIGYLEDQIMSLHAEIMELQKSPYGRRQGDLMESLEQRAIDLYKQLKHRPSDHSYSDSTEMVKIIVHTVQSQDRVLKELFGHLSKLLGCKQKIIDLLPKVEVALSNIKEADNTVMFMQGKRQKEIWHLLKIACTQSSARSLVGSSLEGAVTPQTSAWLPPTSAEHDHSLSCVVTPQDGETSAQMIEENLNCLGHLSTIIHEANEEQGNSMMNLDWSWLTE
The settings on record: at 0.1 µM.

For test [17], the target named is T4, Inhibitor of nuclear factor kappa-B kinase subunit alpha (Homo sapiens). Conditions: at 1 µM.
In test [18] the target is T5, Inhibitor of nuclear factor kappa-B kinase subunit beta (Homo sapiens) (UniProt O14920).
T5 sequence (whole entry): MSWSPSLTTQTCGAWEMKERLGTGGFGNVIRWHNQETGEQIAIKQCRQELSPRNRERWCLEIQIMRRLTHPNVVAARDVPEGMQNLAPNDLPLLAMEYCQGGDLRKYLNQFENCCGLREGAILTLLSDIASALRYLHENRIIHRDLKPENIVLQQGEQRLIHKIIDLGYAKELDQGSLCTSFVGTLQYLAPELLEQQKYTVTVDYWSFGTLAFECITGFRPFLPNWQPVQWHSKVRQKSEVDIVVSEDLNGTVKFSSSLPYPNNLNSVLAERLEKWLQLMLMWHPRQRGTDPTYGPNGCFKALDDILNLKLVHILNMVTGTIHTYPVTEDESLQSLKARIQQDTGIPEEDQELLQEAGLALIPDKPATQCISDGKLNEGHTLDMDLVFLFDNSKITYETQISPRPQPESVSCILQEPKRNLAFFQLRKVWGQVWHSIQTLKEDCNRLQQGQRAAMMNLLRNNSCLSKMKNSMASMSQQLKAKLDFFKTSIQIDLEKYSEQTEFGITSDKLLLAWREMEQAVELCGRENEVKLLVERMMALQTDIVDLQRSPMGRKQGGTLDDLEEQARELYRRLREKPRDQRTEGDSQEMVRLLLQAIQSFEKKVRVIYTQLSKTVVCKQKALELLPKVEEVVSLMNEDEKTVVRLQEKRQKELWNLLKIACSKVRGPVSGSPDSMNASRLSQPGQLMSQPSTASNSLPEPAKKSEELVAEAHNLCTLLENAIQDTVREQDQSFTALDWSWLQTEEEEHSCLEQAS
Conditions: at 0.1 µM.

The target of test [19] is T5, Inhibitor of nuclear factor kappa-B kinase subunit beta (Homo sapiens). Conditions: at 1 µM.
Test [20] concerns the target T6, Inhibitor of nuclear factor kappa-B kinase subunit epsilon (Homo sapiens) (UniProt Q14164).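 Note: mean inhibition of IKKε reported, from the GSK PKIS dataset.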
T6 sequence (whole entry): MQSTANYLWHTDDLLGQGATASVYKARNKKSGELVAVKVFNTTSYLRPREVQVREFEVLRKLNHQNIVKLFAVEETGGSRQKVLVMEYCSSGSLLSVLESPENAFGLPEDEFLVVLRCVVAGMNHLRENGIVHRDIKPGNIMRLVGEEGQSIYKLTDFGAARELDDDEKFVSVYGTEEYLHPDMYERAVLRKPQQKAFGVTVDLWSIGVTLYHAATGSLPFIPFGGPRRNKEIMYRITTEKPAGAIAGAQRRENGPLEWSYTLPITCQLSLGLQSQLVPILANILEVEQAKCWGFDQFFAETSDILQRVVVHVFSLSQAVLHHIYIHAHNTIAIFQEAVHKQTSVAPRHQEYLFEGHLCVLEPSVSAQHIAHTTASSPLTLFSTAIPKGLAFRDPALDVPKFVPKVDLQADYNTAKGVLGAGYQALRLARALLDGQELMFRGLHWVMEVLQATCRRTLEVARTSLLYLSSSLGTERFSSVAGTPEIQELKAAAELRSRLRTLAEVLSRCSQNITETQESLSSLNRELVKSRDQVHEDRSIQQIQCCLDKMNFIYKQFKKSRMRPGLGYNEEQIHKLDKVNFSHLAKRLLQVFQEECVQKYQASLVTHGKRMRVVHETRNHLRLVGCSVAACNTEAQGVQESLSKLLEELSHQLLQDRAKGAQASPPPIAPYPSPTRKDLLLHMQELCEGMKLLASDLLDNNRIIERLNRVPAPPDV
The settings on record: at 0.1 µM.

Sequence of Casein kinase II subunit alpha (Homo sapiens) (P68400 whole entry, looked up): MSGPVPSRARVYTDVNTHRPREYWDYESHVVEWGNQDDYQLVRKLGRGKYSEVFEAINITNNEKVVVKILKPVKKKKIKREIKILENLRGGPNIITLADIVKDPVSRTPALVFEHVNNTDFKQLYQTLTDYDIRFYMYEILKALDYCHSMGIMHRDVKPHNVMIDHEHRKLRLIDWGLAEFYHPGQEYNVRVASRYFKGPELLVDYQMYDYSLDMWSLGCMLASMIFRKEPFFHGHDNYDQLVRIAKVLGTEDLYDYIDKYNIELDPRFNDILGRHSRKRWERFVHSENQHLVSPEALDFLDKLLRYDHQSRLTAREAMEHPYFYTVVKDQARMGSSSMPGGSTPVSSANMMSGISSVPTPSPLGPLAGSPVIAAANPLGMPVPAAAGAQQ
Sequence of Sphingosine kinase 1 (Homo sapiens) (Q9NYA1 whole entry): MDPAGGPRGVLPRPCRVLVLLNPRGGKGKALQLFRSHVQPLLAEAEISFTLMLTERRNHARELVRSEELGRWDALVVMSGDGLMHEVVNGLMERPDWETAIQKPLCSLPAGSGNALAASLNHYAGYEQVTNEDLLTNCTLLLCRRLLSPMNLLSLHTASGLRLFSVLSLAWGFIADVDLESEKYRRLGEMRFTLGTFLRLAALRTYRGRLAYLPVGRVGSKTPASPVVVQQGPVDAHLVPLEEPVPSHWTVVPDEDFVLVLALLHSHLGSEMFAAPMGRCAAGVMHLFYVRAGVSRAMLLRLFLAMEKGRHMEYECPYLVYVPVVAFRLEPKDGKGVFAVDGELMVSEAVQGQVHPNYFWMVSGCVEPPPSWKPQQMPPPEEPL
Sequence of Phosphatidylinositol 4,5-bisphosphate 3-kinase catalytic subunit alpha isoform (Homo sapiens) (P42336 whole entry, canonical isoform): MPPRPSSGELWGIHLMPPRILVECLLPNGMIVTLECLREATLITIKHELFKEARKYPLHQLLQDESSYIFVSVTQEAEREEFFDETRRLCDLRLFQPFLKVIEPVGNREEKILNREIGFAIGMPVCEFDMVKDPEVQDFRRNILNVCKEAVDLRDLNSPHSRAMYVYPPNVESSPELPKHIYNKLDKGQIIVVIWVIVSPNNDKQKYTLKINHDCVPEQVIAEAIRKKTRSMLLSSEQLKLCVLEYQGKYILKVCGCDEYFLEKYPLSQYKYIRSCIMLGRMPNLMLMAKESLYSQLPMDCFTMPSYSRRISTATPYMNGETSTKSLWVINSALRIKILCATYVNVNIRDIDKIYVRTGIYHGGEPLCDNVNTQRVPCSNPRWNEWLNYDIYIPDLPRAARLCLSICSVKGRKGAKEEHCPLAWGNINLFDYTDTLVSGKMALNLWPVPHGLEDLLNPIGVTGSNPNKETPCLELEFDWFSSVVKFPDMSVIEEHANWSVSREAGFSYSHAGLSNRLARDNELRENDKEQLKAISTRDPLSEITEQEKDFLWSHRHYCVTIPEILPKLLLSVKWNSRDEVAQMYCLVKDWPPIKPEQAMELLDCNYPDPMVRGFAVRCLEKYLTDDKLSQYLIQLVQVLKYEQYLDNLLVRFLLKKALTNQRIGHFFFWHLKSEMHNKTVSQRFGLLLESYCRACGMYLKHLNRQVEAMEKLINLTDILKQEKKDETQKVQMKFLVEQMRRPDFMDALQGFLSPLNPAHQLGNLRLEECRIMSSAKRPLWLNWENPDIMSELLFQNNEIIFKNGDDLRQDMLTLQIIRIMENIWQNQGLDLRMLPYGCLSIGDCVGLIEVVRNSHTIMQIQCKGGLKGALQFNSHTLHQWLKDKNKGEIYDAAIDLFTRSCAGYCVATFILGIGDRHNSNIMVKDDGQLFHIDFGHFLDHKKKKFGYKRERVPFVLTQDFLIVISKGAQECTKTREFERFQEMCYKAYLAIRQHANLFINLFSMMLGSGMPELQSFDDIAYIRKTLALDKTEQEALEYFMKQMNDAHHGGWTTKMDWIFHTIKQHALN

On to `O=C1Nc2ccccc2/C1=C1\CCc2cc(O)ccc21`, for which the inhibition in [1] was 4.17%; in test [2], -1.97%; in test [3], -3.93%; in test [4], 3.67%; in test [5], 6.82%; in test [6], 2.68%. Moreover, the inhibition in [7] is 5.45%; in [8], -5.42%; in test [9], -0.12%; in [10], 1.98%; in [11] it was -8.14%; in [12] it was -0.36%. For the same compound, the inhibition in test [13] is -2.47%; in test [14] it was 3.18%; in test [15] it was 9.1%; in test [16], 13%; in test [17] it was 5.45%; in test [18] it was 5.41%. The inhibition was determined as 5.64% in [19] and 6.27% in test [20].

`Cc1nnc(-c2cccc(-c3ccc(C(=O)NCC4CC4)cc3)c2)o1`: the inhibition in test [1] was 2.67%; in [2] it was -0.9%; in test [3] it was 2.29%; in test [4], 2.25%; in [5] it was 2.72%; in [6], -0.87%. Besides, the inhibition is -2.41% in test [7]; -0.63% in test [8]; -1.44% in test [9]; -1.27% in [10]; -1.04% in test [11]; 0.67% in test [12]. In addition, the inhibition in test [13] was -1.45%; in [14], 5.98%; in test [15], 8.99%; in test [16], -9.01%; in [17] it was -3.16%; in test [18] it was 6.42%. Moreover, the inhibition in [19] turned out to be 5.6%; in [20], 7.79%.

For the compound `Cc1ccc(-c2cc3c(NC(=O)C4CC4)ncnc3o2)cc1`, the inhibition is 2.7% in test [1]; -2.33% in test [2]; -1.12% in test [3]; 1.23% in test [4]; 2.63% in test [5]; 2.48% in test [6]. Besides, the inhibition in test [7] is 3.33%; in [8], -4.86%; in test [9] it was -6.67%; in [10] it was 3.8%; in test [11], -8.41%; in test [12], -0.23%. For the same compound, the inhibition was -0.24% in test [13]; 2.02% in test [14]; 10.8% in [15]; 4.84% in test [16]; 1.2% in [17]; 2.98% in test [18]. In addition, the inhibition in [19] came out at 4.2%; in test [20], 4.06%.

For `COc1cccc(Nc2nccc(-c3cnn4ncccc34)n2)c1`, the inhibition in test [1] is 9.23%; in test [2] it was -0.98%; in test [3], 4.98%; in test [4], 3.25%; in [5], 17%; in test [6], 3.95%. Further, the inhibition in test [7] is 19.1%; in test [8], -0.93%; in test [9], 11.1%; in [10] it was 0.27%; in test [11], -2.02%; in test [12], 0.58%. Moreover, the inhibition is -1.48% in test [13]; 8.12% in test [14]; 40.9% in test [15]; 11.6% in test [16]; 53.6% in test [17]; 5.19% in [18]. For the same compound, the inhibition in test [19] amounted to 27.1%; in test [20], 3.06%.

A word on the inhibition: it is the relative decrease from the control value, in per cent.
